Screening results (PubChem)
The list is not random: actives were taken first. Their share in the collection is about 10%.
G9a block = qHTS Assay for Inhibitors of Histone Lysine Methyltransferase G9a; Histone-lysine N-methyltransferase EHMT2 (Homo sapiens), Q96KQ7; Potency, µM (top dose mostly 102 µM), hits mostly inhibitors; G9a H3K9 monomethylation, AlphaScreen, 2 h; 350,000 compounds, 8.8% hits; AID 504332, 2011; further: nearly all actives have a fitted effect of over 75% in size
Target sequence (Q96KQ7 913-1193 limits assumed): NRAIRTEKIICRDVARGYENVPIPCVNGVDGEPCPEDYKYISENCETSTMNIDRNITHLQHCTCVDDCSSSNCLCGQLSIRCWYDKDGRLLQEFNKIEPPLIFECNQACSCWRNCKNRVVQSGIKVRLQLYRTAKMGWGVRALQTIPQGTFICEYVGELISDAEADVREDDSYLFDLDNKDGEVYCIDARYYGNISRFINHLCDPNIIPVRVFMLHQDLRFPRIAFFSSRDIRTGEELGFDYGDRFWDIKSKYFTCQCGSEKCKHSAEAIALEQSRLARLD
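AlphaScreen detection with an anti-monomethyl H3K9 antibody quantified product after a 2 h room-temperature reaction containing 500 nM biotinylated H3K9 peptide, 20 µM SAM and 20 nM enzyme, which had been preincubated 15 min with compound.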
BAZ2B inh = qHTS Assay for Inhibitors of BAZ2B | AID 504333, 2011 | AlphaScreen BAZ2B-H3K14Ac peptide displacement | Bromodomain adjacent to zinc finger domain protein 2B (Homo sapiens), Q9UIF8 | 360,000 compounds, 4.4% hits | Potency, µM (highest dose often 114 µM), hits mostly inhibitors; further: nearly all actives have a fitted effect of over 60% in size
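Multi-concentration screen (max 110 uM) measuring displacement of acetylated histone H3 peptide from BAZ2B by AlphaScreen, using 50 nM protein, 50 nM peptide and 10 ug/mL streptavidin donor plus Ni-chelate acceptor beads.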
CtBP-E1A blk = qHTS Assay for Inhibitors of the CtBP/E1A Interaction; 340,000 compounds, 0.49% hits; CtBP / adenovirus E1A interaction (AlphaScreen); AID 651724, 2012; AlphaScreen GST-E1A/His-CtBP binding, 1536-well; hits give low values; activity change, % (test concentration not listed); in the data active means activity change below about -65%; inconclusive means mostly about -30% to -63%
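AlphaScreen with 125 nM GST-E1A and 125 nM His-CtBP (5X stocks) in Tris pH 8.0, 300 mM NaCl, BSA, Tween 20, TCEP. Compounds preincubated 2 h at 37 deg C, then glutathione donor/nickel acceptor beads added for 1 h at 37 deg C in dark.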
HP1b binding inh = HTS for Inhibitors of HP1-beta Chromodomain Interactions with Methylated Histone Tails; Potency, µM (series often up to 114 µM), hits mostly inhibitors; 390,000 compounds, 0.56% hits; AID 540317, 2011; AlphaScreen HP1-beta / biotin-H3K9me3 peptide binding; further: nearly all actives have a fitted effect of over 70% in size
Target sequence (P83916 whole entry, looked up): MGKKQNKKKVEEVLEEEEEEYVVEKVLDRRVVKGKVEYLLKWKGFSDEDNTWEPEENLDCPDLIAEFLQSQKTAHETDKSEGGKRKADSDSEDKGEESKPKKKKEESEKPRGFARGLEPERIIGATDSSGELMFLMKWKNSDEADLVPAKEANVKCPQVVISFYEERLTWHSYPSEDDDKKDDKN
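Compound inhibition of the preformed complex between 50 nM HP1-beta and 50 nM biotinylated H3K9me3 peptide was read by AlphaScreen. Buffer was PBS pH 7.4 with 0.01% Tween-20. Incubations ran 30 min at room temperature, with 10 ug/mL donor/acceptor beads.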
Six1-Eya2 blk = qHTS Assay for Inhibitors of the Six1/Eya2 Interaction | Homeobox protein SIX1 (Homo sapiens) + Protein phosphatase EYA2 (Homo sapiens), … | AlphaScreen GST-Six1/His-Eya2 binding, biochemical; hits give low values | activity change, % (no concentration beside the values) | 360,000 compounds, 0.56% hits; in the data active means activity change below about -65%; inconclusive means mostly about -30% to -63%
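AlphaScreen with GST-Six1 and His-Eya2 (5X mix: 250 nM and 500 nM), glutathione donor and nickel acceptor beads; buffer 50 mM Tris pH 8.0, 300 mM NaCl, 1 mM TCEP; 1 h at 37 C in the dark.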
JMJD2A Tudor inh = qHTS Assay for Inhibitors of JMJD2A-Tudor Domain. AlphaScreen JMJD2A-Tudor / H3K4me3 peptide binding. 390,000 compounds, 4.4% hits. Lysine-specific demethylase 4A (Homo sapiens), O75164. Potency, µM (highest dose often 114 µM), hits mostly inhibitors; further: nearly all actives have a fitted effect of over 50% in size
Numbers stand for hits; – = inactive; ? = inconclusive; · = no result given; ! = a repeat was not active; [ ] = another dose, or the depositor's remark. Unless noted, the call rests on the fitted dose curve; in most records, active means well fitted inhibition curve with a large enough effect; inconclusive means small, poorly fitted or top-dose-only effect; inactive means no such curve, though single readings can be large or run the other way.

SMILES | G9a block | BAZ2B inh | CtBP-E1A blk | HP1b binding inh | Six1-Eya2 blk | JMJD2A Tudor inh
O=C(CSc1ccc2nnc(-c3ccc(F)cc3)n2n1)NCc1ccco1 | 8.91µM | – | – | – | – | –
Cc1ccc(C(=O)C2=C(O)C(=O)N(CCN3CCOCC3)C2c2ccccn2)o1 (stereo not drawn) | 2.24µM | ? | · | · | · | ·
COc1ccc(NC(=O)C(=O)NCCCn2ccnc2)cc1 | – | – | – | – | – | –
O=C(Cc1ccc(Br)cc1)Nc1ccccc1N1CCCC1 | 50µM | ? | – | – | – | ?
COc1ccc(NS(=O)(=O)c2cc3c(cc2C)N(C)CCO3)c(OC)c1 | ? | 50.1µM | – | – | – | ?
Cc1cccnc1NC(=S)Nc1ccc(F)cc1F | 50µM | ? | – | – | – | –
COc1cc(-c2nn3c(-c4ccccc4)nnc3s2)cc(OC)c1OC | 44.7µM | – | ? | – | – | –
CC[C@H](C)[C@H]1CNC(=O)C(=O)N1CC1CCN(CCCc2ccc(OC)c(OC)c2)CC1 | · | · | – | – | – | 79µM
O=C(CSc1nnc(-c2ccccc2Cl)n1Cc1ccco1)Nc1ccc2c(c1)OCCO2 | – | – | ? | – | – | –[11.4 µM]
CC(C)(C)c1ccc(C(=O)/C(C#N)=C/c2cccs2)cc1 | ? | 50µM | – | ? | – | ?
CCC(C)NS(=O)(=O)c1ccc(S(=O)(=O)N2CC=C(c3ccc(F)cc3)CC2)cc1 (stereo not drawn) | 10µM | – | – | ? | – | ?
O=C(Nc1cc(C(F)(F)F)ccc1Cl)c1ccncc1 | – | – | – | – | – | –
COc1cccc(N=Nc2c(N)[nH][nH]c2=O)c1 | 4.5µM | – | – | – | – | –
CCOc1ccc2nc(N(CCN(C)C)C(=O)/C=C/c3cccs3)sc2c1 | ? | – | · | – | – | –
COc1ccc(N(CC(=O)Nc2cccc(C(C)=O)c2)S(=O)(=O)c2ccc(NC(C)=O)cc2)cc1 | · | – | – | – | – | –
O=S(=O)(NCc1ccc2c(c1)OCO2)c1cccc(S(=O)(=O)N2CCOCC2)c1 | 40µM | – | – | – | – | –
N#CC1=C(N)Oc2ccc3ccccc3c2C1c1cccnc1 (stereo not drawn) | 45µM | – | · | – | – | –
COc1ccc(Cl)cc1NC(=O)CSc1nc(-c2ccco2)cc(C(F)(F)F)n1 | – | – | · | – | · | –
Cc1ccc(S(=O)(=O)c2nc(-c3ccccc3Cl)oc2NCCCN2CCOCC2)cc1 | · | – | – | – | – | ?
COCCn1c(-c2ccccc2)cnc1N | – | ? | ? | – | -88 | –
O=C(C1CCCCN1S(=O)(=O)c1ccccc1)N1CCN(Cc2ccccc2)CC1 (stereo not drawn) | ? | – | – | – | – | –
O=C1NC(=S)CN1c1ccccc1 | 11µM | – | · | ? | – | 13µM
COc1cc(C2C(=O)N(C3CCCCC3)CC(=O)N2CCc2ccccc2)ccc1OC(C)C (stereo not drawn) | – | – | · | – | · | –
O=C(O)[C@H]1NCCC[C@H]1C(=O)O | 6.7µM! | · | · | · | · | ·
O=C(Nc1nc(-c2ccco2)cs1)c1ccccc1 | ? | 56µM | – | – | – | ?
SMILES | G9a block | BAZ2B inh | CtBP-E1A blk | HP1b binding inh | Six1-Eya2 blk | JMJD2A Tudor inh
Nc1nnc2c(n1)[nH]c1ccccc12 | – | – | · | – | · | –
Cc1ccc(C(=O)NCCCn2ccnc2)cc1C | · | · | – | – | – | –
Cc1cccc(NC(=O)c2ccc3[nH]c(C)cc(=O)c3c2)c1 | ? | – | · | – | · | –
C/C(=N/NC(=O)CNC(=O)/C=C/c1ccco1)c1ccc(Cl)cc1 | – | 56µM | – | – | – | –
S=C(NCC1CCCO1)N1CCN(c2cccc(Cl)c2)CC1 (stereo not drawn) | – | – | · | – | – | –
Cc1cccc(OCCCC(=O)Nc2ccc(Br)cc2)c1 | – | – | – | – | – | –
